TEAD-YAP inh: TEAD-YAP interaction inhibition. HEK-TIYL cells, TEAD-Gal4/YAP UAS-luciferase luminescence. AID 1259422. 1.4% of 640,000 active. inhibition, % at 9.12 µM; in the data active means inhibition above about 32%;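 further: 0% = median of test compound wells and 100% = reference inhibitor wells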
FBW7 activator: human FBW7 E3 ligase activation, primary screen | normalized activity (activation), % at 26.1 µM | 0.13% of 650,000 active | AlphaScreen FBW7–phospho-cyclin E peptide binding, activator screen | AID 1259310; in the data active means normalized activity above about 1.9%;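 further: purified mutant Fbw7 with reduced substrate affinity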
MITF inh: inhibitors of human MITF; O75030; AlphaScreen MITF homodimerization, bead proximity signal; inhibition, % at 2.6 µM; 0.91% of 650,000 active; AID 1259374; in the data active means inhibition above about 50%;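 further: 0% = vehicle wells with protein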
GPR151 activ: activates the human receptor GPR151 | 1% of 650,000 active | PathHunter beta-arrestin GPR151 cells, luminescence | activation, % at 11.2 µM | Q8TDV0; in the data active means activation above about 4.9%;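 further: 0% = median of compound wells and 100% = cells with positive control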
Target sequence (Q8TDV0 whole entry, looked up): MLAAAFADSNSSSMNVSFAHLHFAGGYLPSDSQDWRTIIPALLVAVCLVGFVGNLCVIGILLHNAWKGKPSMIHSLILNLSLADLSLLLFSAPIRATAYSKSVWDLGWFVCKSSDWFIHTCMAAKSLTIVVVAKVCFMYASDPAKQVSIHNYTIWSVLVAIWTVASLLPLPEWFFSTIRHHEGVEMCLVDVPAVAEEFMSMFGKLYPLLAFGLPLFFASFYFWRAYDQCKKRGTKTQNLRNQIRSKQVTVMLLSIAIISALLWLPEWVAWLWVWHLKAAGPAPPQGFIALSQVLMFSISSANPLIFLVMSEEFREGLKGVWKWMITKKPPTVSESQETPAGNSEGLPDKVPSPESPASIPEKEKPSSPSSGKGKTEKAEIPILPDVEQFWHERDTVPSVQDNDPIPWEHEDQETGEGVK
* marks the source's active call; other numbers are inactive results; ! = a repeat was not active. Rows were chosen to be rich in hits. Some 3.4% of all compounds tested hit in one or more screens of this group.

SMILES | TEAD-YAP inh | FBW7 activator | MITF inh | GPR151 activ
Cc1ccc(-c2cccc3cnc(NC4CCC(C(=O)N5CCCC5)CC4)nc23)cn1 (centres undefined) | 45*! | 1 | 10 | -2
O=c1cc2oc3cc(O)c(O)cc3c(-c3cccnc3)c-2cc1O | 5 | -1 | 100* | 1
O=C1c2ccc(Oc3cccc([N+](=O)[O-])c3)cc2C(=O)N1c1ccc(Oc2ccccc2)cc1 | -1 | 0 | 12 | -1
CC(=O)Oc1ccc2c(c1)O/C(=C\c1sccc1C)C2=O | 88* | 0 | 4 | -5
O=C(NCC1CCOCC1)c1cc(COc2ccc3ncccc3c2)on1 | 33* | 0 | -10 | 1
CCOc1ccccc1-c1c2cc(O)c(=O)cc-2oc2cc(O)c(O)cc12 | 6 | 0 | 103* | 0
COC(=O)c1c(NC(=O)CSc2nnc3cc(C)c4ccccc4n23)sc2c1CCCC2 | -6 | 0 | -8 | 0
CN(C)c1ccc(C2C(C#N)=C(N)N(c3ccccc3)C3=C2C(=O)CC(C)(C)C3)cc1 (centres undefined) | -11 | 0 | 13 | 0
Cc1ccc(-n2cc(C(=O)NCCCN3CC(C)CC(C)C3)c3ccccc3c2=O)cc1C (centres undefined) | 2 | 1 | 1 | -1
O=C(CCl)NCc1ccc2[nH]c3c(c2c1)CCCC3 | 34* | 0 | 15 | 2
O=C(Nc1ccc(Cc2ccncc2)cc1)c1ccc(Oc2ccc(C(=O)Nc3ccc(Cc4ccncc4)cc3)cc2)cc1 | 62* | 0 | 6 | 0
COc1cc(/C=N/NC(=O)c2cccnc2)c(Br)cc1O | 0 | 0 | -6 | -4
Nc1cccc(-c2nc3cc4ccccc4cc3[nH]2)c1 | 50* | 0 | -14 | -8
O=C(Nc1ccc(S(=O)(=O)N2CCC(c3nc4ccccc4[nH]3)CC2)cc1)c1ccccc1F | 40* | 0 | 20 | -1
COc1cc(-c2nc(Nc3ccc(Cl)cc3)c3ccccc3n2)cc(OC)c1OC | 30 | 0 | -11 | 2
O=[N+]([O-])c1ccc(CN2CCC(N3CCCC3)CC2)cc1 | 0 | 0 | 34 | -1
O=C(c1ccccc1)c1cccn1CC(=O)N1CCCC1 | 0 | 0 | 7 | 1
CCc1ccc(C2=C/C(=C/c3ccco3)C(=O)O2)cc1 | -13 | 0 | 48 | -1
Cc1cc(N2C(=O)CSC2c2ccc(Cl)cc2)ccc1Br (centres undefined) | -10 | 0 | -5 | 1
Cc1ccc(Nc2nc(N)c3ccccc3n2)cc1C | 55* | 0 | 19 | -6
O=C(O)c1cc(-c2ccc(O)c(O)c2)nc2n[nH]c(-c3ccccc3)c12 | -8 | 0 | 81* | 1
CCOc1ccccc1N1CCN(C(=O)c2cc(OC)c(OC)c(OC)c2)CC1 | 64* | 0 | -4 | 1
O=C(NC1CCCCCCC1)c1cccc(N2CCCC2=O)c1 | 46* | 0 | -8 | 0
c1ccc(NNC2=Nc3ccccc3CCC2)cc1 | 36* | 0 | 3 | 0
COc1ccc(C(=O)Nn2c(SCc3cccc(F)c3)nc3ccccc3c2=O)cc1 | 77* | 0 | -6 | 0
SMILES | TEAD-YAP inh | FBW7 activator | MITF inh | GPR151 activ
O=C(C1CCCO1)N1CCOc2ccc(CN3CCCC3)cc2C1 (centres undefined) | 11 | 0 | 1 | -1
Cc1ccccc1N=CC1=C(O)c2ccccc2C1=O | 87* | 0 | 7 | 0
COc1cc(NC(=O)c2c(C)nn(-c3ccccc3)c2Cl)c(OC)cc1Cl | 1 | 0 | 0 | -1
O=C1c2ccccc2C(=O)c2c1nc1ccccn21 | 3 | 0 | -11 | -2
O=C(Nc1ccc(Oc2ccccc2)cc1)c1ccc(F)c(S(=O)(=O)NC2CCCCCC2)c1 | 50* | 0 | 17 | 0
O=S(=O)(NCC1CCCO1)c1ccc(-c2ccc(S(=O)(=O)NCC3CCCO3)cc2)cc1 (centres undefined) | 52* | 1 | 13 | -1
c1cc(Nc2nc3ncnc(Nc4ccc(N5CCOCC5)cc4)c3[nH]2)ccn1 | 43* | 0 | 15 | -2
O=C(CN1C(=O)C2(SCC(=O)N2c2ccc(F)cc2)c2ccccc21)NCCc1ccccc1 (centres undefined) | 12 | 0 | -1 | 1
CCOc1ccc(Nc2c(C(=O)N3CCOCC3)cnc3ccccc23)cc1 | 42* | 0 | -4 | 0
CC(C)C[C@@H]1NC(=O)[C@@H]2C[C@H](NCc3cc4ccccc4s3)CN2C1=O | 5 | 0 | 11 | 1
Nc1ccc(-c2nc3ccccc3s2)cc1 | 51* | 0 | -8 | -9
O=C(NC(=S)Nc1ccc(Cc2ccncc2)cc1)c1ccc(Cl)cc1Cl | 22 | 0 | -2 | 0
COc1cccc(-c2cnn3c(N4CCC[C@H]4CO)ccnc23)c1 | 59* | 0 | 3 | -1
O=C(Nc1ccc(C(=O)c2ccc(Cl)cc2)c(Cl)c1)c1cc(Cl)ccc1O | 40* | 0 | 1 | 1
O=C(Cc1ccccc1)n1nc(-c2cccnc2)nc1NCc1ccccc1 | -7 | 0 | 0 | -1
CCCC(=O)N(CC)c1ccccc1C | -2 | 0 | 6 | 0
O=C(Nc1ccc(N2CCOCC2)cc1)c1ccnc(NCCN2CCOCC2)c1 | 8 | 0 | 29 | -1
CCCCN(C(=O)NC(=O)Nc1ccc(Oc2ccccc2)cc1)S(C)(=O)=O | -1 | 0 | 5 | 0
N#C/C(=C\c1cn(CC(=O)NCc2ccco2)c2ccccc12)C(=O)NC1CCCC1 | -5 | 0 | -4 | 1
COC(=O)c1cc2sccc2n1CC(=O)Cc1ccc(OC)cc1OC | 50* | 0 | 14 | -1
CCCCN1C(=O)C(O)(CC(=O)c2cccs2)c2cc(Br)ccc21 (centres undefined) | 10 | 0 | 0 | -2
CCOc1ccccc1OC(=O)c1ccc([N+](=O)[O-])cc1 | 6 | 0 | 19 | 0
COc1cccc(C2CC(c3ccc(Cl)cc3)=NC(c3ccc(Cl)cc3Cl)N2)c1O (centres undefined) | -23 | 0 | 1 | -1
CCOc1ccc(S(=O)(=O)Nc2ccc3oc(C)c(C(=O)OC(C)C)c3c2)cc1 | 8 | 1 | 10 | -1
Cc1cc(C)n(CCC(=O)NC2(c3ccc(F)cc3)CCCC2)n1 | 4 | 0 | -13 | -1
SMILES | TEAD-YAP inh | FBW7 activator | MITF inh | GPR151 activ
COc1cccc2c1NC(c1ccc(C(=O)O)cc1)C1CC=CC21 (centres undefined) | 11 | -1 | 71* | -2
CSc1ccccc1C(=O)Nc1sc2c(c1C#N)CCN(C(C)=O)C2 | 46* | 0 | -8 | -2
Cc1ccc(C(=O)c2cc([N+](=O)[O-])ccc2N2CCOCC2)cc1C | 42* | 0 | 0 | 0
COc1ccc(/C=C2\Oc3cc(OC(=O)c4ccncc4)ccc3C2=O)cc1 | 68* | 0 | 27 | -2
CCN(CC)c1ccc2cc(C(=O)Nc3ccc(C)cc3)c(=O)oc2c1 | 0 | 0 | 23 | -1
COc1cccc(Nc2nc(-c3cc(OC)c(OC)c(OC)c3)nc3ccccc23)c1 | 37* | 0 | 1 | 0
O=C(/C=C/c1ccc2c(c1)OCO2)OCC(=O)c1ccc(Cl)cc1 | -3 | 0 | 10 | 0
CN(C)CCNC(=O)c1cccc(-c2cnn3c(NCc4cccs4)ccnc23)c1 | 93* | 0 | -1 | 0
O=C(CSc1nnc(NC(=O)CN2CCCCC2)s1)Nc1ccc(Br)cc1 | 3 | 0 | 12 | 1
CC(=O)Nc1cc(NC(C)=O)cc(C(=O)Nc2nc3c(s2)CCCC3)c1 | 52* | 0 | 6 | 1
CC(=O)Nc1ccc(NC(=O)c2cnc(N3CCN(Cc4ccc5c(c4)OCO5)CC3)s2)cc1 | 42* | 0 | 8 | -1
